Screening results: PubChem, several laboratories
Rows were chosen to be rich in hits. Some 13% of all compounds tested hit in one or more screens of this group.
CHOP inhibitor: CHOP inhibition in unfolded protein response; CHO-K1 CHOP-promoter luciferase, tunicamycin-induced, 15-18 h; 3.8% of 220,000 active; inhibition, % at 10 µM;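 active = compounds that reduced the stress-induced luciferase reporter signal by more than about 70% of percent inhibition, limit read from the data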
RAM network inh: yeast RAM network inhibition; S. cerevisiae dse1pr::URA3 reporter, 5-FOA growth OD615, 2 d; analog-sensitive cbk1-as2 kinase mutant strain; 1.8% of 190,000 active; inhibition, % at 50 µM;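 active = inhibition above a set limit, 3 SD over mean compound inhibition, cut at about 8.4% in these data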;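 note: inhibition rescues growth on 5-FOA so higher OD means more RAM inhibition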
Lmaj promast: reduces viability of Leishmania major promastigotes; resazurin fluorescence viability; inhibition, % at 10 µM; 9% of 200,000 active; AID 1063; in the data active = inhibition above about 50%;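 note: promastigotes grown with compound for 44 hours at 28 °C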
WT yeast gro inh: growth inhibition of WT yeast, mitochondrial fusion screen | AID 1362 | mitochondrial fusion phenotypic screen, WT strain | 2.1% of 190,000 active | inhibition, % at 10 µM; in the data active = inhibition above about 58%; tested in S. cerevisiae
Hits are given with their value; . = inactive; / = no result shown.

SMILES	CHOP inhibitor	RAM network inh	Lmaj promast	WT yeast gro inh
CCOC(=O)C1CCN(CCC(=O)Nc2cccc(Cl)c2)CC1	.	.	93	.
Cn1cc(CN2CCCC(C(=O)c3ccc(-c4ccccc4)c(F)c3)C2)cn1 (configuration not stated)	.	.	87	.
S=C(Nc1ccc(Cl)cc1)c1nc2ccccc2[nH]1	.	.	88	.
CCC1CCCCN1C1Sc2ccc(C(=O)OC)cc2NC1=O (configuration not stated)	.	.	100	.
CSc1nc(C)c(Oc2ccccc2)c(=O)n1C	.	.	.	.
COc1ccc(C(NC(=O)C2CCCCC2)c2c(O)ccc3ccccc23)cc1 (configuration not stated)	.	.	100	.
Cc1c(C(=O)Nc2ccc(F)c(F)c2)oc2ccc(S(=O)(=O)N3CCCCC3)cc12	75	.	.	.
CCCN(CCC)CCCNC(=O)c1cc2c(=O)n(C)c3ccccc3c2n1C	.	.	51	.
c1ccc(OCc2noc(CN3CC[C@@H]4CCCC[C@H]4C3)n2)cc1	75	.	.	.
COc1ccc(/C=C/C(=O)c2cc(Cl)cc(Cl)c2O)c(OC)c1	70.6	/	/	/
Cn1c(=O)c2c(SCC(=O)N3CCC(Cc4ccccc4)CC3)nc(C3CC3)nc2n(C)c1=O	/	/	/	.
Cc1cccc(C)c1OCC(O)Cn1nnc2ccccc21 (configuration not stated)	.	.	.	.
CSCCC(NC(=O)c1ccc([N+](=O)[O-])cc1Cl)C(=O)OCC(=O)NCC(F)(F)F (configuration not stated)	.	.	.	.
O=C1N/C(=C\c2ccc(O)cc2)C(O)=C1C=NCc1ccccc1	.	.	.	.
CCOC(=O)C1=C(C)NC(=S)NC1c1ccsc1 (configuration not stated)	.	.	.	.
O=C(c1cc2cc(Br)ccc2o1)N1CCCC1	.	.	.	.
Cn1cccc1/C=N/n1c(-c2ccc(Cl)cc2)n[nH]c1=S	.	.	.	.
CCOC(=O)C(C(=O)Nc1cccc(C)c1)C1CCCCC1 (configuration not stated)	.	.	.	.
CCc1ccc(C(=O)CN2CCSC2=N)cc1	.	.	.	.
Cc1ccc(S(=O)(=O)N(Cc2ccc(F)cc2)Cc2ccco2)cc1	.	.	.	.
COc1ccc(/C=C2\SC(=O)N(CCNC(=O)Cc3coc4cc(OC)ccc34)C2=O)cc1	.	.	59	.
CNC(=O)NNC(=O)c1nc(-c2ccccc2)c(C)o1	.	/	/	/
O=C(Nc1ccc(Cl)c(Cl)c1)N1CC=CCC1	.	.	85.1	.
CN(C1CCCC1)C1CCN(C(=O)CNC(=O)/C=C/c2ccc(F)cc2)CC1	.	.	.	.
CN(CC(=O)Nc1ccc2c(c1)CCC2)CC(=O)Nc1ccccc1Br	.	.	.	.
SMILES	CHOP inhibitor	RAM network inh	Lmaj promast	WT yeast gro inh
CNC(=S)N(Cc1cc2cc(C)cc(C)c2[nH]c1=O)C1CCCC1	.	.	60.1	.
CCN(CC)S(=O)(=O)c1ccc(OC)c(NC(=O)CSc2ccccc2)c1	.	.	99	.
Cc1ccc(C)n1-c1ccc(C(=O)NC2CCN(Cc3ccccc3)CC2)cc1	.	.	81	.
CCOC(=O)c1c(-c2ccccc2)csc1NC(=O)CSc1nc(N)cc(N)n1	.	.	.	.
Cc1ccc(-c2nc3cc(NC(=O)C(C)C)ccc3o2)cc1	.	.	.	.
O=C(CCCc1nc2ccccc2s1)NCc1cccnc1	.	.	.	.
CCOC(=O)c1c(NC(C)=O)sc2c(OCCN(CC)CC)c(Br)ccc12	.	.	99.8	.
Cc1cc(N/N=C/c2ccccc2O)nc(-c2ccccc2O)n1	74.6	.	53.1	68.6
O=C(C1CCCN1C(=O)c1cccs1)N1CCc2ccccc21 (configuration not stated)	.	.	.	.
COc1ccc(C2c3ccc(O)cc3Oc3ncn4nc(-c5cccnc5)nc4c32)cc1OC (configuration not stated)	.	/	/	/
CCOC(=O)c1c(NC(=O)CCC(=O)N2CCOCC2)sc2c1CC(C)(C)OC2	.	.	97	.
COC(=O)c1ccc(-c2ccc(C(c3c(C)[nH][nH]c3=O)c3c(C)[nH][nH]c3=O)o2)cc1	.	.	97	.
CC(C)(C)NC(=O)CN(C(=O)Cn1nnc(-c2ccc(Cl)cc2)n1)C1CCN(Cc2ccccc2)CC1	72	.	.	.
Cc1cc2ncn(/N=C/c3ccc(-c4ccccc4)o3)c2cc1C	77	9.5	.	.
O=C(Nc1nc(-c2ccccc2)cs1)C1COc2ccccc2O1 (configuration not stated)	.	.	.	.
COc1ccc(CN2CCC(N(CCc3ccccc3)Cc3ccccc3)CC2)c(OC)c1	.	.	94	.
COc1ccc(C2CC(c3ccc4ccccc4c3)=NN2C(=O)CNC2CCCCC2)cc1 (configuration not stated)	.	.	100.2	.
CCCN(CCC)C(=O)CC(c1ccccc1)c1ccc(C)cc1O (configuration not stated)	.	.	.	.
C=C(C)C1CC=C(C)/C(=N/NC(=O)CNc2ccc(OCC)cc2)C1 (configuration not stated)	.	.	100	.
COc1ccccc1NC(=O)Nc1ccccc1C(=O)NCCCN1CCOCC1	.	/	/	/
O=C(/C=C/c1ccccc1Cl)N(Cc1ccc(Cl)cc1)C1CCS(=O)(=O)C1 (configuration not stated)	.	.	79	.
CCOC(=O)C1(Cc2ccccc2C(F)(F)F)CCN(C2CCC2)CC1	.	.	61	.
Cn1c(CSc2ccccc2)c(C#N)c2ccccc21	.	.	.	.
Cn1c(Cc2ccccc2)nnc1SCC(=O)c1ccc(Br)s1	.	.	.	62.7
CC(C)On1c(SC(C)C)nc2ccccc2c1=O	73	.	.	.
SMILES	CHOP inhibitor	RAM network inh	Lmaj promast	WT yeast gro inh
CN=Cc1nc(-c2ccccc2)oc1O	.	.	.	.
CC(C)/C(=N\NC(=O)Nc1ccccc1)c1ccccc1	.	.	.	.
C=CCc1cc(Cl)ccc1OCCOCCNC(C)(C)C	.	.	99	.
N#C/C(=N/Nc1ccc(OC(F)(F)F)cc1)C(N)=S	74	/	/	/
CSc1ccc(CN2CCN(Cc3ccccc3)C(CCO)C2)cc1 (configuration not stated)	.	.	74	.
O=C(CCNc1ccc(F)c(Cl)c1)c1ccco1	/	.	96	.
CC(C)C(=O)N1CCC(c2nc(-c3ccc(S(=O)(=O)N4CCN(C)CC4)cc3)no2)CC1	.	.	.	.
CC1(C)Oc2ccc(C#N)cc2[C@@H](N2CCCC2=O)[C@@H]1O	.	.	.	.
O=C(Cc1nn[nH]n1)c1ccccc1O	.	.	.	.
CCN(CC)C(=S)Nc1ccc([N+](=O)[O-])cc1	.	.	59	.
Cc1ccc(/C=N/Nc2ccc(Cl)nn2)cc1	78	/	/	/
CC(C)=CCOc1ccc2ccc(=O)oc2c1	.	.	.	.
COC(=O)c1ccc(C(=O)OC)c(NC2=NS(=O)(=O)c3ccccc32)c1	.	.	.	.
O=C(Nc1ccccc1N1CCCCC1)c1cccc([N+](=O)[O-])c1	.	.	.	78
CCCC(=O)NC(c1ccco1)c1cc([N+](=O)[O-])c2cccnc2c1O (configuration not stated)	.	.	.	.
